Screening results (PubChem)
Neddyl block: inhibitors of human cullin neddylation; P61081+Q13564; inhibition, % at 25 µM; 360,000 compounds, 0.58% hits; TR-FRET cullin neddylation, biochemical; in the data active = inhibition above about 36%
NadD block: NadD (S. aureus) enzyme inhibition. inhibition, % at 20 µM. purified NadD enzyme, colorimetric absorbance read-out. 360,000 compounds, 0.78% hits; in the data active = inhibition above about 26%
NPR2 activator: GC-B (human) receptor activation; HEK293-GC-B cells, CNP EC30, cGMP TR-FRET; 0% at EC30 CNP, 100% saturating CNP; activation, % at 10 µM; 370,000 compounds, 0.11% hits; AID 1920062;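 active = activation at 10 µM reaching about 35% in either raw or pattern-adjusted values, limit read from the data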
NPR1 activator: GC-A (human) enzyme activation; HEK293 GC-A cells, cGMP TR-FRET, EC30 ANP; 0% at EC30 ANP, 100% saturating ANP; activation, % at 10 µM; 370,000 compounds, 0.14% hits; AID 1671463; in the data active = activation above about 40%
NadD conf: NadD (S. aureus) inhibition, single concentration confirmation; shares compounds with NadD block; purified S. aureus NadD, colorimetric enzyme assay; inhibition, % at 20 µM; 2,000 compounds, 13% hits; AID 624309; in the data active = inhibition mostly above about 42%, no sharp cut-off; inactive = mostly below about 42%
Each line names hits and unclear results; the compound was inactive in the other large screens (follow-up assays come after a bar, where shown). Hits are enriched below; roughly 1.5% of the tested compounds scored in any of these assays.

CC(C)C[C@H]1COc2cccc(N3CCCC3)c2S(=O)(=O)N1C	none (no result: Neddyl block, NadD block)
O=C(Nc1ccc(N2CCCC2)cc1)c1ccccc1[N+](=O)[O-]	NadD block 27 | NadD conf inactive
COc1ccccc1Cc1c(-c2ccco2)nc2ccc(Br)cn12	NadD block 45 | NadD conf inactive
COc1ccc(NC(=O)CN2C(=O)/C(=C3\SC(=S)N(CCC(=O)O)C3=O)c3ccccc32)cc1	NadD block 51 (no result: NPR2 activator, NPR1 activator)
C=CCOc1ccc(C2/C(=C(\O)c3ccc4c(c3)OCCO4)C(=O)C(=O)N2CCCN2CCOCC2)cc1 (configuration not stated)	NadD block 44.0 | NadD conf inactive
O=C1N2Cc3ccccc3C2CS(=O)(=O)N1Cc1ccccc1 (configuration not stated)	none (no result: Neddyl block, NadD block)
O=C(OC12CCCN(C1)/C(=C/c1ccc(Cl)cc1)C2)c1ccc(F)cc1 (configuration not stated)	none (no result: Neddyl block, NadD block)
CC(C)NC(=O)N[C@H]1C[C@@H]2O[C@@H](CO)CC[C@@H]2O[C@@H]1CCc1ccc(-c2ccccc2F)cc1	none (no result: Neddyl block, NadD block)
COc1ccc(NC(=O)CN(C)C(=O)c2cc(-c3ccc(Cl)cc3)nc3ccccc23)cc1	none
COc1ccc2c(c1)CN1C(=O)N(Cc3ccc(F)cc3)S(=O)(=O)CC21 (configuration not stated)	none (no result: Neddyl block, NadD block)
C/C(=N\Nc1nnc(-c2ccccc2)c(-c2ccccc2)n1)c1cccc([N+](=O)[O-])c1	NadD block 33 | NadD conf inactive
O=C(CSc1nc2ccc(NC(=O)CSc3nnnn3-c3ccccc3)cc2s1)Nc1ccccc1	NadD block 38.9 | NadD conf inactive
N#Cc1cccnc1N1CCN(C(=O)c2cccc3c2C(=O)c2ccc(-c4ccc(Cl)c(C(F)(F)F)c4)cc2S3(=O)=O)CC1	NadD block 35.2 (no result: NPR2 activator, NPR1 activator) | NadD conf inactive
CCNc1sc(C(=O)c2cccs2)c(N)c1-c1nc2ccccc2s1	NadD block 30.2 | NadD conf inactive
CN(C)S(=O)(=O)c1ccc(C(=O)Nc2cc(S(=O)(=O)Nc3ccccc3Cl)ccc2N2CCCCC2)cc1	NadD block 29 | NadD conf inactive
COC(=O)[C@]12C[C@H](CC(=O)N3CCC(c4ccccc4)CC3)C(=O)N(Cc3ccco3)C1=C[C@H](COCc1ccccc1)O[C@@H]2C	none (no result: Neddyl block, NadD block)
CCCCCN1CCCCC(NC(=O)c2ccccc2OC)C1=O (configuration not stated)	none (no result: Neddyl block, NadD block)
N=C1/C(=C\c2ccc(OC(=O)c3ccccc3)cc2)C(=O)N=C2SC(N3CCOCC3)=NN12	none
COc1ccc(S(=O)(=O)N2CCOCC2)cc1NC(=O)COc1ccc2c(C)cc(=O)oc2c1	none
Cc1ccc(NC(=O)C(C)OC(=O)c2cc(=O)[nH]c3ccccc23)cc1S(=O)(=O)N1CCOCC1 (configuration not stated)	NadD block 34.9 | NadD conf inactive
COc1ccccc1C(NC(C)=O)c1cc(Cl)c2cccnc2c1O (configuration not stated)	none
O=C(O)Cc1ccc(N=Nc2c(O)c(C(=O)O)cc3ccccc23)cc1	none
COc1ccc(-c2cc(=Nc3c(C)n(C)n(-c4ccccc4)c3=O)c3ccccc3o2)cc1	none (not shown: Neddyl block)
Cc1cccc(-n2nc3c(c2NC(=O)c2ccc(Br)o2)CSC3)c1	NadD block 44.1 | NadD conf 64.5
Cc1ccc(-c2cccc(C3CC=CC4C3C(=O)N(Cc3ccccc3)C4c3ccc4ccccc4c3)c2)cc1 (configuration not stated)	NadD block 33.6 | NadD conf inactive
COc1cc(/C=C2/C(=O)NN(c3ccc(C)c(Cl)c3)C2=O)cc([N+](=O)[O-])c1O	none
CCCC[C@H]1C2CC(OC(=O)NCc3ccc(Cl)cc3)C(C2)[C@H]2CCCCN21 (some centres not stated)	none (no result: Neddyl block, NadD block)
Cn1c(=O)n(Cc2ccccc2)c(=O)c2c1nc1n2CCCN1CCc1ccccc1	NPR2 activator 43
COC(=O)[C@]1(C#N)CC(=O)N(C)[C@@H]1c1ccccc1	none (no result: Neddyl block, NadD block)
Cc1cccc2sc(NNC(=O)c3cc(-c4cccs4)nc4ccccc34)nc12	NadD block 49 | NadD conf 48
Nc1[nH]c(C(=O)c2ccccc2)c(-c2ccc(F)cc2)c1C(=O)c1c[nH]c2ccccc12	none (no result: Neddyl block, NadD block)
Cc1c(Cl)cccc1Nc1n[nH]c(=S)s1	NadD block 32.4 | NadD conf inactive
COc1ccc(/C=C2/SC(=O)N(CCC(=O)Nc3ccc(S(=O)(=O)Nc4nccs4)cc3)C2=O)cc1	NadD block 68.6 | NadD conf 49.0
COc1ccc(-c2csc(NC(=O)CSc3nc(C)nc4sc(C(=O)O)c(C)c34)n2)cc1	NadD block 30 | NadD conf inactive
CC(C)c1ccc(C2NC(=S)NC3=C2C(=O)CC(C)(C)C3)cc1 (configuration not stated)	NPR1 activator 43
CCC(C)(C)C1CCc2c(sc(NC(=O)c3ccccc3C(=O)O)c2C#N)C1 (configuration not stated)	Neddyl block 69
O=C(/C=C/c1ccco1)Oc1cc(Br)cc(/C=N/NC(=O)c2ccccc2O)c1	NadD block 38 | NadD conf inactive
